High-throughput results deposited in PubChem by Broad Institute.
Compounds with a hit are over-represented: about 2.7% of the library has one in this group of screens.
CFTR F508del cor: correctors of CFTR F508del function in bronchial epithelial cells; CFBE cells, YFP halide quenching; stimulated with forskolin plus potentiator P3; % fluorescence drop versus neutral controls; activity (quench increase), % at 7.58 µM; 0.36% of 350,000 active; AID 720511;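 active = mean added fluorescence quench of at least 8% versus neutral control, with both replicates also reaching 8%; inconclusive = only one of the mean or replicate conditions met; inactive = mean below 8% and not both replicates reaching 8%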;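 note: cells transiently co-express mutant CFTR-F508del with the halide-sensitive YFP; corrector assay measuring rescue of mutant channel to the surface after 24 h compound exposure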
Wnt act: Wnt/beta-catenin pathway activation | 1.2% of 300,000 active | Wnt/beta-catenin reporter cell assay, activator, plate reader | activation, % at 9.35 µM; in the data active = activation above about 30%, passing the limit was not always enough; inconclusive = no clear call, values can overlap the other calls;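 note: 0% = neutral control wells and 100% = positive control wells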
MITF act: activators of MITF-driven TRPM1 promoter activity in SK-MEL-5 cells. SK-MEL-5 TRPM1-promoter luciferase, 24 h; % of positive control, neutral wells = 0. activation, % at 12.5 µM. 0.75% of 300,000 active. AID 588334;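 active = mean activation of at least 80% with every replicate also reaching 80%; inconclusive = mean reaches 80% but some replicate falls short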;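 note: 0% = neutral control wells and 100% = parthenolide positive control wells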
Env fusion inh: blocks HIV Env-driven cell-cell fusion; HeLa-JRFL Env/CEM21 cell fusion, luciferase; inhibition, % at 12.3 µM; 1.1% of 360,000 active; AID 651610;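 active = mean replicate inhibition score of at least 50 and every replicate individually at or above 50; inconclusive = only one of the two criteria met; inactive = mean below 50 and not all replicates reaching 50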;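 note: 0% = plate neutral controls and 100% = maraviroc near 300 nM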
INS-1E GSIS act: primary screen for activators of insulin secretion dependent on glucose, INS-1E cells, GLuc reporter luminescence; INS-1E GLuc reporter insulin secretion, 2-3 h; activation, % at 16.6 µM; 0.61% of 370,000 active; AID 743287;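 active = lowest replicate activation of at least 40%, so every replicate reaches that level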;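 note: 0% = median of neutral control wells and 100% = median of IBMX positive control wells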
* marks the source's active call; other numbers are inactive results; [ ] = dose if it differs, or a comment.

Results for CC(=O)Nc1ccc2c(c1)CC(=O)N(C)C[C@H](C)[C@H](CN(C)C(C)=O)O2 ?
INS-1E GSIS act: 0.5

Results for O=C1[C@H]2[C@@H](c3ccc(F)cc3)N3C(=O)N(c4cccc(Br)c4)C(=O)[C@@]3(Cc3ccc(Cl)cc3)[C@H]2C(=O)N1C1CCCCC1 ?
CFTR F508del cor: 4.2; Wnt act: -4.8; MITF act: -2.0; Env fusion inh: 58.7*; INS-1E GSIS act: 30.7

Results for CC=Cc1ccc2n(c1=O)C[C@@H]1[C@@H](CO)[C@H](C(=O)Nc3ccc(-c4ccccc4)cc3)[C@H]2N1C(C)=O (mixture of isomers) ?
CFTR F508del cor: -0.4; INS-1E GSIS act: -5.3

How did O=C(O)c1cccc(N/N=C/c2ccc(F)c(F)c2)c1 do in these assays?
CFTR F508del cor: -2.6; Wnt act: -3.9; MITF act: -14.6; Env fusion inh: -80.5; INS-1E GSIS act: 14.3

What do the screens show for `CC(=O)Nc1cccc(NC(=O)c2ccc(COc3ccccc3)cc2)c1`?
CFTR F508del cor: -1.7; Wnt act: -1.8; MITF act: 154.3*; Env fusion inh: -9.3; INS-1E GSIS act: -0.4

How did O=C(N/N=C/c1cccc(NC(=O)c2ccc(Cl)cc2)c1)c1ccc(O)cc1 do in these assays?
CFTR F508del cor: 2.1; Wnt act: -0.1; MITF act: 58.1; Env fusion inh: -25.0; INS-1E GSIS act: -2.7

How did Clc1ccc2c(c1)-c1ccccc1C1=NCCN12 do in these assays?
CFTR F508del cor: 8.3*; Wnt act: 5.3; Env fusion inh: 12.0

Results for CCOc1ccc2c(c1)C(C)=CC(C)(C)N2S(=O)(=O)c1ccc(NC(C)=O)cc1 ?
CFTR F508del cor: 1.0; Wnt act: -10.0; Env fusion inh: -135.1; INS-1E GSIS act: -10.0

How did Cc1cc(C(=O)Nc2cccc(C(=O)O)c2)c(C)o1 do in these assays?
MITF act: -6.4; Env fusion inh: 2.0; INS-1E GSIS act: 0.1

What do the screens show for `C[C@@H]1CN([C@H](C)CO)C(=O)c2cc(NC(=O)Cc3ccccc3)ccc2O[C@@H](C)CCCCO[C@@H]1CN(C)C`?
CFTR F508del cor: 1.8; Env fusion inh: -3.4[16.7 µM]; INS-1E GSIS act: 20.1

Results for CCOC(=O)c1c(-c2ccc(C)o2)csc1NC(=O)COC(=O)c1ccc(NC(N)=O)cc1 ?
MITF act: -11.8; Env fusion inh: -59.1; INS-1E GSIS act: 49.6*

What do the screens show for `Cc1ccc(S(=O)(=O)N(C)C[C@H]2Oc3ccc(NC(=O)Nc4cccc5ccccc45)cc3CC(=O)N([C@@H](C)CO)C[C@@H]2C)cc1`?
CFTR F508del cor: -4.9; Env fusion inh: 28.4[16.7 µM]; INS-1E GSIS act: 8.2

What do the screens show for `O=C(N/N=C/c1cccc(F)c1)c1csc2c1CCCC2`?
MITF act: 141.9*; INS-1E GSIS act: -22.1

What do the screens show for `CC(C)C[C@H](NC(=O)c1nc[nH]c1C(=O)N[C@@H](CC(C)C)C(=O)OCc1ccccc1)C(=O)OCc1ccccc1`?
CFTR F508del cor: 2.8; Wnt act: -19.0; MITF act: -14.7; Env fusion inh: 71.2*

Results for C[C@H](CO)N1C[C@H](C)[C@@H](CN(C)S(C)(=O)=O)Oc2ncc(C#CC3CCCCC3)cc2C1=O ?
CFTR F508del cor: 0.5; Env fusion inh: -0.6[16.7 µM]; INS-1E GSIS act: -4.0

How did COc1ccc(CNC(=O)N(C)C[C@@H]2OCc3ccccc3-c3c(n(C)c4ccccc34)C(=O)N([C@@H](C)CO)C[C@H]2C)cc1 do in these assays?
CFTR F508del cor: -0.3; Env fusion inh: 38.3[16.7 µM]; INS-1E GSIS act: -8.2

What do the screens show for `Clc1ccc(-c2nnc(-c3ccco3)o2)cc1`?
Wnt act: 38.5*; MITF act: 58.9; Env fusion inh: -111.2

How did Nc1nc(NCc2ccccc2)nc(NCc2ccccc2)c1[N+](=O)[O-] do in these assays?
Wnt act: 0.2; MITF act: 8.6; Env fusion inh: 9.6; INS-1E GSIS act: 46.2*

What do the screens show for `Cc1ccccc1NC(=S)NCC1CCN(C(C)c2ccccc2)C1` (stereo unspecified)?
CFTR F508del cor: -0.2; Wnt act: 46.2*; MITF act: -7.2; Env fusion inh: -1.9; INS-1E GSIS act: -17.0

Results for Cc1c(O)nc2sc3ccccc3n2c1=O ?
CFTR F508del cor: -0.6; Wnt act: 3.8; Env fusion inh: 22.6; INS-1E GSIS act: 6.7

Results for CC[C@@H]1CC=C[C@H]2[C@H]1C(=O)N(Cc1ccccc1)[C@H]2c1ccc(C(F)(F)F)cc1 ?
CFTR F508del cor: 1.8; Wnt act: -17.5; MITF act: 16.7; Env fusion inh: 57.0*; INS-1E GSIS act: -20.6

How did C[C@@H]1CN([C@@H](C)CO)C(=O)Cc2cc(NC(=O)Cc3cn(C)c4ccccc34)ccc2O[C@@H]1CN(C)C do in these assays?
CFTR F508del cor: -0.4; INS-1E GSIS act: -1.8

What do the screens show for `COC(C(=O)C(O)C(C)O)C1Cc2cc3cc(OC4CC(OC5CC(O)C(O)C(C)O5)C(O)C(C)O4)c(C)c(O)c3c(O)c2C(=O)C1OC1CC(OC2CC(OC3CC(O)C(OC)C(C)O3)C(O)C(C)O2)C(O)C(C)O1` (stereo unspecified)?
CFTR F508del cor: 12.5*; Wnt act: -24.3; Env fusion inh: 78.0*; INS-1E GSIS act: -4.6

How did CC(C)CNC(=O)CSc1nc2nn(-c3ccccc3)c(=O)c-2c2n1CCCCC2 do in these assays?
CFTR F508del cor: -0.1; Wnt act: 39.9*; MITF act: 5.9; Env fusion inh: 4.3; INS-1E GSIS act: -8.0

Results for Cc1ccsc1/C=N/Nc1ccc(C(=O)O)cc1 ?
CFTR F508del cor: 5.4; Wnt act: 12.1; MITF act: -62.7; Env fusion inh: 52.2; INS-1E GSIS act: 5.3

Results for Cc1ccc(S(=O)(=O)N2CCC(=O)N(CCOCc3cccc(Cl)c3)CC2)cc1 ?
CFTR F508del cor: 2.4; Wnt act: -5.8; MITF act: 7.1; Env fusion inh: 28.3; INS-1E GSIS act: -12.6

What do the screens show for `CS(=O)(=O)Nc1ccc2c(c1)[C@H]1C[C@@H](CC(=O)NCCN3CCCCC3)O[C@@H](CO)[C@H]1O2`?
CFTR F508del cor: 1.1; Env fusion inh: 66.5*[16.7 µM]; INS-1E GSIS act: 20.4

How did Cc1c(C(=O)N2CCOCC2)sc2ncnc(N3CCc4ccccc4C3)c12 do in these assays?
Wnt act: -3.0; MITF act: -1.0

Results for COc1ccc(-c2cc(C(=O)O)c3c(C)nn(-c4ccccn4)c3n2)cc1 ?
INS-1E GSIS act: -3.5

What do the screens show for `CN(C)c1ccc(N=c2sc3ccccc3n2C)cc1`?
Wnt act: 51.4*; MITF act: 51.3; Env fusion inh: 4.4

What do the screens show for `CN(C)S(=O)(=O)c1cccc(-c2nnc(-c3ccccc3)o2)c1`?
CFTR F508del cor: -0.3; Wnt act: -0.2; MITF act: 85.9*; INS-1E GSIS act: 13.8

What do the screens show for `Oc1ccc(N=Nc2ccccc2)cc1`?
CFTR F508del cor: -2.3; Wnt act: 34.4*; MITF act: 91.0*; Env fusion inh: -67.3; INS-1E GSIS act: -20.3

Results for COc1ccccc1NC(=O)N(C)C[C@H]1OCc2ccccc2-c2ccccc2C(=O)N([C@@H](C)CO)C[C@H]1C ?
CFTR F508del cor: -0.4; Env fusion inh: 5.2[16.7 µM]; INS-1E GSIS act: -9.8

What do the screens show for `Cc1nnc(NC(=O)c2cccc(F)c2)s1`?
MITF act: 6.2

How did O=C(Nc1ccc2ccccc2c1)c1cccc2ccccc12 do in these assays?
CFTR F508del cor: 0.0; Wnt act: -2.7; MITF act: 32.2; Env fusion inh: -15.4; INS-1E GSIS act: 71.0*
